Source: PubChem (The Scripps Research Institute Molecular Screening Center)
Sampled rows, rich in hits. Any-hit rate of the full collection: about 4.8%.
hcDAF-12 act – H. contortus DAF-12 nuclear receptor activators, primary screen, cell-based, luminescence, HEK293, lit1-tk-luc reporter; 370,000 compounds, 1.4% hits; AID 652067, 2013; activation, % at 6.8 µM; HEK293 hcDAF-12 lit1-tk-luc reporter; 0% DMSO, 100% Δ7-dafachronic acid;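 active means activation above the mean of all tested compounds plus 3 SD, cut at about 5.5% in these data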;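 further: 100% = response to 3 µM Δ7-dafachronic acid high control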
DAX1 inh-1 – DAX1 (NR0B1) inhibitors on StAR promoter, primary screen, cell-based, luminescence, SF-1 (NR5A1), full-length DAX-1 | HEK293T StAR-luciferase reporter, SF-1/DAX-1 repression relief | inhibition, % at 6.8 µM | 370,000 compounds, 1.1% hits;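 active means inhibition above the mean over all tested compounds plus 3 SD, cut at about 3.6% in these data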;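 further: 0% = DAX-1 cells with DMSO and 100% = cells lacking DAX-1 with DMSO; higher inhibition means more luminescence from relief of DAX-1 repression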
ssDAF12 agonist – S. stercoralis DAF-12 nuclear receptor activators, primary screen, cell-based, luminescence, HEK293, GRIP1 co-expression, lit1-tk-luc | Nuclear hormone receptor DAF-12 (Strongyloides stercoralis) | HEK293 ssDAF-12/GRIP1 lit1-tk-luc reporter; % of 3 µM dafachronic acid response | activation, % at 6.8 µM | 370,000 compounds, 1% hits | AID 652126, 2013;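 active means activation above the mean over all tested compounds plus 3 SD, cut at about 0.9% in these data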;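 further: 0% = DMSO-only wells and 100% = 3 µM delta7-dafachronic acid wells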
SMARCA2 activ – SMARCA2 (BRM) function activators, primary screen, cell-based, luminescence, high throughput | MG213 cells, MMTV-luciferase reporter, dexamethasone, overnight | activation, % at 9.1 µM | 370,000 compounds, 1% hits | AID 652017, 2013; in the data active means activation above about 7.8%;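 further: 0% = vehicle wells and 100% = reference activator wells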
hgDAF-12 ag – H. glycines DAF-12 receptor agonists, primary screen, cell-based, luminescence, HEK293, GAL4 fusion, UAS-luciferase; activation, % at 6.8 µM; HEK293 GAL4-hgDAF12 UAS-luciferase reporter, agonist luminescence; normalized to butyrate control; Nuclear hormone receptor DAF-12 (Heterodera glycines), GAL4 fusion; 370,000 compounds, 1.8% hits;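 active means activation above a cutoff set at the mean of all screened compounds plus 3 SD, cut at about 10% in these data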;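 further: 0% = DMSO wells and 100% = sodium butyrate wells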
DAX1 inh-2 – DAX1 (NR0B1) inhibitors, primary screen, cell-based, HEK293, Gal4-DAX1, luciferase luminescence; Nuclear receptor subfamily 0 group B member 1 (Homo sapiens), P51843; HEK293 Gal4-DAX1 luciferase reporter; inhibition, % at 6.75 µM; 340,000 compounds, 0.99% hits;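 active means inhibition above the mean over all tested compounds plus 3 SD, cut at about 4.2% in these data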;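 further: 0% = DAX1-transfected cells with DMSO and 100% = empty-vector control cells with DMSO; inhibition shows as a rise in luminescence from relieved DAX1 repression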
Target sequence (P51843 207-470 limits assumed): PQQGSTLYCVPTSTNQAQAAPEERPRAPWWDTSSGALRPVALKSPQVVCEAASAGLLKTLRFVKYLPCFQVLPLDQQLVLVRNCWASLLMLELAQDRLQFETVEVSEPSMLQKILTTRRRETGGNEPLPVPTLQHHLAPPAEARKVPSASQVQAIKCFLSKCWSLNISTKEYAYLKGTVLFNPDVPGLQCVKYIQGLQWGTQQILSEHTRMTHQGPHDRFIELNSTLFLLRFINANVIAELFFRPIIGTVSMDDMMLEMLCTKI
SMARCA2 conf – SMARCA2 (BRM) function activators, confirmation, cell-based, luminescence, triplicate; activation, % at 9.1 µM; shares compounds with SMARCA2 activ; 3,500 compounds, 30% hits; MG213 cells, MMTV-luciferase with dexamethasone, overnight; MG213 cells expressing E1A, Rb sequestered; DMSO wells 0%, reference activator 100%;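 active means activation above its plate's cutoff, the mean activation of tested wells plus 3 SD, cut at about 7.9% in these data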
GAL4-VP16 Luc – GAL4-VP16 luciferase reporter activation, counter-screen for SMARCA2 (BRM) activator project, cell-based, pG5luc, luminescence, high throughput. HEK293 GAL4-VP16 pG5luc reporter; scaled: DMSO wells 0%, SAHA wells 100%. shares compounds with SMARCA2 activ. AID 686939, 2013. 3,500 compounds, 41% hits. activation, % at 9.1 µM;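 active means activation above the solvent-only control well mean plus 3 SD, averaged across control plates, cut at about 5.2% in these data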
LXR ag – LXR agonists, Gal4 luciferase reporter, confirmation, counter-screen for hcDAF-12 agonist project, cell-based, luminescence, HEK293, H. contortus campaign; shares compounds with hcDAF-12 act; HEK293 Gal4-LXR tk-luc reporter, 24 h; normalized: DMSO 0%, positive control 100%; activation, % at 6.8 µM; 3,400 tested, under 10 active; AID 743027, 2013;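 active means mean percent activation of the reporter above a cutoff set as the average over tested compounds plus their standard deviation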
hcDAF12 ag – H. contortus DAF-12 receptor agonists, confirmation, cell-based, luminescence, HEK293, lit1-tk-luc, triplicate; activation, % at 6.8 µM; shares compounds with hcDAF-12 act; HEK293 hcDAF-12 lit1-tk-luc reporter; % of Δ7-dafachronic acid response; 3,400 compounds, 61% hits;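 active means mean activation across triplicate tests above the threshold derived from the earlier primary screen, cut at about 5.5% in these data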;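 further: 0% = DMSO only wells and 100% = 3 µM Δ7-dafachronic acid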
Starred values were filed as active, the others as inactive; · = no result given.

SMILES	hcDAF-12 act	DAX1 inh-1	ssDAF12 agonist	SMARCA2 activ	hgDAF-12 ag	DAX1 inh-2	SMARCA2 conf	GAL4-VP16 Luc	LXR ag	hcDAF12 ag
CN1c2ccsc2/C(=N/Nc2ccc(F)cc2)CS1(=O)=O	7.1*	2	4.7*	9.4*	9	5.9*	8.1*	6.5*	1	9.1*
COc1ccc(C(C#N)N2N=C(C)CC2c2ccccc2)cc1OC (stereo unspecified)	0	0	0	0	-2	0	·	·	·	·
COc1ccc2nc(N3C(=O)CNC3=S)sc2c1	8.4*	1	0	8.6*	8	3	14*	10*	1	5
O=C(NNC(=S)NC(=O)c1ccccc1[N+](=O)[O-])c1ccccc1Cl	7.2*	0	-1	-2	4	-1	·	·	0	0
c1coc(-c2nc3c4ccccc4ccn3c2Cc2ccsc2)c1	7.4*	3	1.6*	20*	12*	·	16*	5	1	15*
CCCN1C(=O)c2n[nH]c(C(C)C)c2C1c1cccc(C(F)(F)F)c1 (stereo unspecified)	2	1	-1	0	1	·	·	·	·	·
O=C(Cc1ccccc1)Nc1nnc(-c2cccnc2)s1	0	0	-1	-1	0	·	·	·	·	·
CC1(c2nnnn2Cc2ccccc2)CSCC(=O)N1Cc1cccs1 (stereo unspecified)	-1	-1	-1	0	-1	·	·	·	·	·
Cc1ccccc1NC(=O)/C(C#N)=C/c1ccc[nH]1	11*	2	1	9.5*	5	0	1	5.3*	0	8.5*
CCCCCCCCN1C(=O)[C@@H](CC(=O)N2CCOCC2)C[C@@]2(C(=O)OC)C1=C[C@H](C1CCCC1)O[C@@H]2C	-1	1	-1	2	0	·	·	·	·	·
COC(=O)[C@]12C[C@H](CC(=O)N3CCCCC3)C(=O)N(Cc3ccc(Cl)cc3Cl)C1=C[C@H](C(C)C)O[C@@H]2C1CC1	-2	-1	0	0	-1	·	·	·	·	·
Cc1cc(C(=O)c2ccccc2)nc2ccccc12	-2	0	-2	0	-2	-1	·	·	·	·
CN(C)/C=N/c1nc2ccc3c(c2s1)CCCC3	6.7*	3	0	15*	11*	3	18*	13*	1	6.4*
CC(=O)c1cccc(NC(=O)c2cc(-c3ccco3)on2)c1	-1	0	-1	0	4	1	·	·	·	·
COc1cc2c(cc1NC(=O)c1ccccc1F)CCCC2	8.2*	2	0	9.3*	10	0	4	7.6*	0	6.7*
Cc1ccc(C(=O)Nc2cccnc2Cl)cc1Cl	8.0*	1	1	8.3*	8	6.0*	9.1*	7.5*	0	5
COc1ccc(C(C#N)N2N=C(c3ccccc3)CC2c2ccccc2)cc1OC (stereo unspecified)	8.7*	2	0	13*	7	2	7	4	0	2
COc1cccc2c1CCc1c-2nc2ccccc2c1C(=O)O	8.4*	1	0	11*	12*	0	8.2*	5.9*	1	7.8*
c1nc(NCC2CCCCO2)c2cc(-c3ccc4c(c3)OCO4)ccc2n1 (stereo unspecified)	6.9*	·	-1	·	-1	·	·	·	0	2
CCCNC(=O)C(=O)NCCC1=CCCCC1	-2	0	-1	0	2	0	·	·	·	·
Cc1cccc(CN[C@@H]2CC[C@@]34CCCN3C(=O)CCC[C@H]4C2)c1	-2	·	-1	·	-2	·	·	·	·	·
CC(=O)c1c(C)oc2c1cc(O)c1ccccc12	0	0	-1	-3	0	1	·	·	·	·
Cc1cc(C)c2c(N)c3cccc(C)c3nc2n1	10*	2	1.7*	28*	4	2	347*	6.1*	2	31*
C/C(CC(=O)Nc1cc(C)cc(C)c1)=N\NC(=O)c1ccccn1	7.4*	3	0	9.8*	11*	2	-2	3	0	0
OCCCNc1c2ccccc2nc2ccccc12	20*	0	2.3*	19*	7	0	145*	1	2	29*
SMILES	hcDAF-12 act	DAX1 inh-1	ssDAF12 agonist	SMARCA2 activ	hgDAF-12 ag	DAX1 inh-2	SMARCA2 conf	GAL4-VP16 Luc	LXR ag	hcDAF12 ag
COc1ccc2c(c1OC)C(=O)N1c3cccc(Cl)c3C(=O)OC21 (stereo unspecified)	-1	0	0	-1	1	-2	·	·	·	·
Cc1ccccc1C(=O)N[C@H](C(=O)N1CCC[C@H]1C(=O)NCCc1ccccc1Cl)C(C)C	0	0	-1	-1	-1	·	·	·	·	·
O=C(Nc1nnc(SCC(=O)N2CCCc3ccccc32)s1)c1ccccc1	8.0*	1	-1	10*	7	-2	2	8.0*	0	4
FC(F)(F)c1ccccc1Cc1c(-c2cccc(Cl)c2)nc2c3ccccc3ccn12	8.3*	2	1.6*	8.2*	5	·	-4	1	0	4
O=C(CCCCCn1c(=S)[nH]c2cc3c(cc2c1=O)OCO3)N1CCN(c2ccccc2)CC1	6.8*	-1	-1	4	2	0	·	·	0	-1
Cc1cc(C)cc(C(=O)Nc2cccnc2Cl)c1	-2	0	-2	3	-2	0	·	·	·	·
